Measured values from PubChem BioAssay AID1832 (Broad Institute, 2009).
The whole screen tested about 300,000 compounds, of which about 1,100 (0.37%) were called active. The list comes from a sample in which actives are over-represented; it also holds similar structures and randomly drawn compounds. A number with no mark means an inactive call.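 The calls were made as follows: active = inhibition past about -25% in most replicates, and total fluorescence under double the plate's negative control median (limit read from the data); inconclusive = replicates evenly split on the limit, or fluorescence at least double controls; inactive = too little inhibition in most replicates.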

Target: Zinc finger protein mex-5 (Caenorhabditis elegans) (UniProt Q9XUB2)
Sequence (Q9XUB2 whole entry, looked up): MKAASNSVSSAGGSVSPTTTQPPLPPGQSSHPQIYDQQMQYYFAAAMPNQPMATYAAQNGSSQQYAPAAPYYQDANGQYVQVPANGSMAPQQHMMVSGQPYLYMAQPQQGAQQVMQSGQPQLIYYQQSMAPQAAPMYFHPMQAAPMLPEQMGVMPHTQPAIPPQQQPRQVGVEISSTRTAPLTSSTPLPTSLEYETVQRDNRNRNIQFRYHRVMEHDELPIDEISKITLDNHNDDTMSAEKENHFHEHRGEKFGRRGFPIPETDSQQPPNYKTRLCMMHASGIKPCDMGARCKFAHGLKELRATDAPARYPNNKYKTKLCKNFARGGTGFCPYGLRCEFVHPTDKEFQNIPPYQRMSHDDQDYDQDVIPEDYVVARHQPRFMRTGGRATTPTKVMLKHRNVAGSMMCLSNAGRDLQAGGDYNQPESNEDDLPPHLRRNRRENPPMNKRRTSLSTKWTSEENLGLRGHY
Experiment: MEX-5 zinc finger RNA-binding disruptors – biochemical, C. elegans, fluorescence polarization, MLPCN library, primary screen (AID 1832);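 also: 0% = DMSO and -100% = 5 µM competing unlabeled TCR2 RNA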
Details: MEX-5/FITC-TCR2 RNA binding, at 10 µM, stronger effect = lower value

Going from `CC(C)(C)OC(=O)N1CCC(C(=O)NNC(=O)c2ccc(Cl)cc2Cl)CC1` to `COc1ccc(C(=O)OCC(=O)NCC2CCCO2)cc1[N+](=O)[O-]` (configuration not stated), the activity score (negative = inhibition of binding) rises from 0.105% to 0.621%.

Going from `CCOC(=O)c1sc2nc(C)[nH]c(=O)c2c1C` to `CCOC(=O)c1sc2nc(CSc3ccccc3)[nH]c(=O)c2c1C`, the activity score (negative = inhibition of binding) rises from -1.49% to 3.85%.

First: CC(C)C[C@H](NC(=O)N1CC(=O)Nc2ccccc21)C(=O)N[C@H](Cc1ccccc1)C(=O)O
Second: NC(=O)c1oc2ccccc2c1NC(=O)Cc1ccccc1
The activity score (negative = inhibition of binding) of the first is higher: 2.99% for the first, -2.66% for the second.

Going from `CNC(=O)/C(C#N)=C/c1c(F)cccc1Cl` to `O=C(COC(=O)c1ccc(F)cc1F)Nc1ncccn1`, the activity score (negative = inhibition of binding) falls from 0.288% to -8.66%.

First: COc1ccc2c(C)c(CCC(=O)NC3CC3)c(=O)oc2c1C
Second: CCN(CC(=O)Nc1ccc2c(c1)OCCO2)Cc1cc(=O)oc2cc(C)c(C)cc12
The activity score (negative = inhibition of binding) of the first is lower: -3.04% for the first, -1.63% for the second.

First: CCCCC1N2CC3([N+](=O)[O-])CN1CC([N+](=O)[O-])(C2)C3(C)C (configuration not stated)
Second: CCCCCCn1c(CN2CCCC(C)C2)nc2c1c(=O)n(C)c(=O)n2C (configuration not stated)
The activity score (negative = inhibition of binding) of the first is higher: -0.199% for the first, -0.485% for the second.

Going from `COc1ccc(/C=C2\SC(=S)N(CCC(=O)Nc3ccccn3)C2=O)cc1OC` to `COc1ccc(/C=C2\SC(=S)N(CCC(=O)Nc3cccc(C(=O)O)c3)C2=O)cc1OC`, the activity score (negative = inhibition of binding) rises from -2.36% to -1.23%.

First: O=S(=O)(c1ccccc1)N1CCC(c2ccccc2)CC1
Second: COC(C(=O)NCc1ccccc1C)c1ccccc1 (configuration not stated)
The activity score (negative = inhibition of binding) of the first is higher: -0.204% for the first, -0.406% for the second.

Going from `COc1ccc(CCn2c(NN=C3CCCC3)nc3c2c(=O)[nH]c(=O)n3C)cc1` to `COc1ccc(CNC(=O)c2cc3c(=O)n4ccccc4nc3n(CC3CCCO3)c2=N)cc1` (configuration not stated), the activity score (negative = inhibition of binding) falls from 1.31% to -4.96%.

First: Cc1c(CN2CCCCC2)c(O)n(CCO)c(=O)c1C#N
Second: O=C(NCCCN1CCOCC1)C1CCCN(S(=O)(=O)N2CCCCC2)C1 (configuration not stated)
The activity score (negative = inhibition of binding) of the first is lower: -12.5% for the first, 0.135% for the second.

First: COc1cccc(NC(=O)CSc2nnc(-c3cccnc3)o2)c1
Second: O=C(Cn1nc(C(=O)O)c2ccccc2c1=O)Nc1ccc(F)cc1
The activity score (negative = inhibition of binding) of the first is higher: -0.46% for the first, -2.04% for the second.

Compared with `COc1ccc(-c2cc(=O)c3c(O)cc(O[C@@H]4O[C@H](CO[C@@H]5O[C@@H](C)[C@H](O)[C@@H](O)[C@H]5O)[C@@H](O)[C@H](O)[C@H]4O)cc3o2)cc1O`, `CCOC(=O)COc1cc(O)c2c(=O)cc(-c3ccccc3)oc2c1` is lower in activity score (negative = inhibition of binding): 0.902% for the first, 0.422% for the second.

First: COc1ccccc1OCCOc1ccc(/C=C2\C(=N)N3N=C(C)SC3=NC2=O)cc1
Second: Cc1ccc(-c2nn(-c3ccccc3)cc2/C=C2\SC(=S)N(CCCCCC(=O)O)C2=O)o1
The activity score (negative = inhibition of binding) of the first is higher: 0.998% for the first, -7.25% for the second.

Compared with `CC(C)CC(=O)c1c[nH]c(C(=O)NCc2ccccc2)c1`, `CCOCCCNC(=O)C(NC(=O)CNC(=O)c1ccccc1)c1ccc(OC)cc1` (configuration not stated) is lower in activity score (negative = inhibition of binding): -0.164% for the first, -1.36% for the second.

Going from `CN1CCN(/N=C/c2ccc(-c3ccc([N+](=O)[O-])cc3)o2)CC1` to `O=C(N/N=C/c1ccc([N+](=O)[O-])cc1)C(=O)N1CCCC1`, the activity score (negative = inhibition of binding) falls from 2.18% to -0.216%.

Compared with `CN1C(=O)/C(=C\c2ccc(-c3ccccc3)o2)SC1=S`, `COC(=O)N/N=C/c1ccc(-c2ccc(Cl)c(Cl)c2)o1` is higher in activity score (negative = inhibition of binding): -2.67% for the first, 2.42% for the second.

First: CCOCCCNC(=S)Nc1ccc2nc(N3CCN(CC)CC3)cc(C)c2c1
Second: Cc1ccc(NC(=O)CSc2sc3c(O)cc(=O)[nH]c3c2C#N)cc1C
The activity score (negative = inhibition of binding) of the first is higher: 2.27% for the first, -1.19% for the second.

First: O=C(C1=C(O)C(=O)N(Cc2ccccc2)C1c1cccnc1)c1ccco1 (configuration not stated)
Second: O=C(C1=C(O)C(=O)N(Cc2ccccc2)C1c1ccco1)c1ccco1 (configuration not stated)
The activity score (negative = inhibition of binding) of the first is lower: -1.21% for the first, 0.4% for the second.

Compared with `c1ccc2c(c1)CCc1snnc1-2`, `O=C(c1ccc(F)cc1)n1c(=S)nc2ccccn21` is lower in activity score (negative = inhibition of binding): 2.39% for the first, 0.662% for the second.

Compared with `CCCCN(C(=O)c1ccc(OC(F)(F)F)cc1)c1c(N)n(CCC)c(=O)[nH]c1=O`, `Cc1ccc(/C=C/C(=O)Nc2ccc([N+](=O)[O-])c(NC(=O)/C=C/c3ccc(C)o3)c2)o1` is lower in activity score (negative = inhibition of binding): 1.98% for the first, 1.59% for the second.

First: Cc1ccc(Cn2c(=N)c(S(=O)(=O)c3ccc(C)cc3)cc3c(=O)n4ccccc4nc32)cc1
Second: O=C(N/N=C/c1ccc([N+](=O)[O-])o1)c1cn(-c2ccccc2)nc1-c1ccc(F)cc1
The activity score (negative = inhibition of binding) of the first is higher: 6.5% for the first, -3.11% for the second.

Going from `CC(C)NC(=S)Nc1cccc2cnccc12` to `CC1(C)Cc2nc3sc4c(SCC(=O)NC(c5ccccc5)c5ccccc5)ncnc4c3cc2CO1`, the activity score (negative = inhibition of binding) falls from 0.93% to -0.0678%.

First: S=c1[nH]nc2c3c4c(sc3ncn12)CCCC4
Second: O/N=C1\CC2(Cc3nonc31)OCCO2
The activity score (negative = inhibition of binding) of the first is lower: 0.932% for the first, 2.02% for the second.

In the case of `CSc1nnc(SCc2nc3sc(C(=O)O)c(C)c3c(=O)[nH]2)s1`, the activity score (negative = inhibition of binding) is reported as -39.1% (active).
For `COc1ccc(/C=C2\SC(=S)N(CCCC(=O)NC3CCCC3)C2=O)cc1OC`, the activity score (negative = inhibition of binding) was -48.2% (active).
For `Nc1ccc2nc3c(=O)[nH]c(=S)[nH]c3nc2c1`, the activity score (negative = inhibition of binding) was -47.2% (active).
`CCCn1c(O)c(CN2CCCC(C)C2)c(C)c(C#N)c1=O` (configuration not stated) was tested, and the activity score (negative = inhibition of binding) was -33.7% (active).
In the case of `COc1c(O)cc2oc(-c3ccc(O)c(O)c3)cc(=O)c2c1O`, the activity score (negative = inhibition of binding) is reported as -34.4% (active).
For `NS(=O)(=O)c1ccc(-c2ccc(/C=C3\SC(=O)NC3=O)o2)cc1`, the activity score (negative = inhibition of binding) was -76.4% (active).
In the case of `O=C(C1=C(O)C(=O)N(c2ncccn2)C1c1cccs1)c1ccco1` (configuration not stated), the activity score (negative = inhibition of binding) is reported as -42.2% (active).
In the case of `CCn1c(=N)c(S(=O)(=O)c2ccc(F)cc2)cc2c(=O)n3ccccc3nc21`, the activity score (negative = inhibition of binding) is reported as -29.2% (active).
With `O=C(/C=C/c1ccc([N+](=O)[O-])o1)NNC(=O)c1ccc(F)cc1` the activity score (negative = inhibition of binding) was -26.8% (active).
For `O=C(N/N=C\c1ccc(-c2ccc(Cl)c(Cl)c2)o1)C(=O)N1CCCC1`, the activity score (negative = inhibition of binding) was -55.2% (active).
With `ON=C1/C(=N\O)CC2(C/C1=N/O)OCCO2` the activity score (negative = inhibition of binding) was -31.5% (active).
